Source: PubChem
Six1-Eya2 blk – blocks human Six1 binding to Eya2 | Q15475+O00167 | AlphaScreen GST-Six1/His-Eya2 binding, biochemical; stronger effect = lower value | activity change, % (no concentration beside the values) | 0.56% of 360,000 active | AID 651725; in the data active means activity change below about -65%; inconclusive means mostly about -30% to -63%
Target sequence (O00167 whole entry, looked up): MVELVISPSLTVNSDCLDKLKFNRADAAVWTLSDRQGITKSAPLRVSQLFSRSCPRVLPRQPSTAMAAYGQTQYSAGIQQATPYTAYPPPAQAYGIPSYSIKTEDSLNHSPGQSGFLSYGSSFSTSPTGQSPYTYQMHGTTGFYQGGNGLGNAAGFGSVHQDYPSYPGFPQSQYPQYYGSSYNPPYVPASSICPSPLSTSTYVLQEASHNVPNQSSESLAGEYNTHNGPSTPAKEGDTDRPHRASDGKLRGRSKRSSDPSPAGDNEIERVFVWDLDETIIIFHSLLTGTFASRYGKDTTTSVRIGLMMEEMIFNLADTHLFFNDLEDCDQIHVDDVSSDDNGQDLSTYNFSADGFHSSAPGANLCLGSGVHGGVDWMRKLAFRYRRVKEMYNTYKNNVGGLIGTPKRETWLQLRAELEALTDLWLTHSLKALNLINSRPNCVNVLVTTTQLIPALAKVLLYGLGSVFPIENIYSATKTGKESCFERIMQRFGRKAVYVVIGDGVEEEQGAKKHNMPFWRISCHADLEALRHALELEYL
Target sequence (Q15475 whole entry, looked up): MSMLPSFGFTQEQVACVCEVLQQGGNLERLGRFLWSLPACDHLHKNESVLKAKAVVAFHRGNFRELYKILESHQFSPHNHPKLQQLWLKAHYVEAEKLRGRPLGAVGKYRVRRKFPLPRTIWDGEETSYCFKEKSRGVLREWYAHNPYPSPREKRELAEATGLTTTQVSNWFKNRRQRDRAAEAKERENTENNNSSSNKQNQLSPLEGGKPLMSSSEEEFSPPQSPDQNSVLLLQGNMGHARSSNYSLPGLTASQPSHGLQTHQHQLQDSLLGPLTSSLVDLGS
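Homogeneous AlphaScreen proximity assay pairing GST-Six1 with His-tagged Eya2 (added as 5X mix: 250 nM and 500 nM) in 50 mM Tris pH 8.0, 300 mM NaCl, 1 mM TCEP. Glutathione donor and nickel acceptor beads; 1 h, 37 °C, dark.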
TDP1 cell noCPT – qHTS for Inhibitors of human tyrosyl-DNA phosphodiesterase 1 (TDP1): qHTS in cells in absence of CPT. DT40 Tdp1-/- hTDP1 cells, no CPT, ATP luminescence, 48 h. Potency, µM (series often up to 46.2 µM), for the others: at the highest dose activity change, negative = growth inhibition, hits mostly inhibitors. 15% of 420,000 active; further: potency means the concentration at half of the fitted maximal effect; nearly all actives have a fitted effect of over 55% in size
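Chicken DT40 Tdp1-/- cells stably complemented with human TDP1 were seeded at 400 cells/well with DMSO in place of 20 nM camptothecin. After compound pinning, cells grew at least 48 hr at 37 °C; viability read by CellTiter-Glo luminescence.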
TDP1 inh – blocks human tyrosyl-DNA phosphodiesterase 1; Q9NUW8; recombinant TDP1, AlphaScreen DNA substrate cleavage; Potency, µM (top dose mostly 130 µM), for the others: at the top dose activity change, negative = inhibition, actives largely listed as inhibitors; 0.28% of 350,000 active; further: potency means the concentration at half of the fitted maximal effect; nearly all actives have a fitted effect of over 40% in size
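Steps: enzyme plus compound, 15 min RT; add biotin/phosphotyrosine-FITC oligonucleotide (15 nM final), react 5 min; add donor/acceptor beads (10 ug/ml final), 10 min; read AlphaScreen. Tdp1 at 1 nM final.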
TDP1 cell CPT – growth inhibition of DT40 Tdp1-/-;hTDP1 cells with camptothecin (screen for TDP1 inhibitors). chicken DT40 Tdp1-/-;hTDP1 cells + 20 nM CPT, ATP luminescence, 48 h. Potency, µM (titrated, usually from 46.2 µM), without a hit: top-dose activity change, negative = growth inhibition, actives largely listed as inhibitors. 12% of 420,000 active. AID 686979; further: potency means the concentration at half of the fitted maximal effect; nearly all actives have a fitted effect of over 55% in size
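Chicken DT40 Tdp1-/- cells complemented with human TDP1, 400 cells/well, exposed to compounds plus 20 nM camptothecin for at least 48 h at 37 C; viability read as ATP content by CellTiter-Glo luminescence.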
IL-1B inflam inh – blocks inflammasome-driven IL-1 beta release; THP-1 LPS/ATP IL-1B secretion, AlphaLISA, 16 h; stronger effect = lower value; activity change, % at 57.5 µM; 4.7% of 360,000 active; in the data active means activity change below about -50%; inconclusive means mostly about -30% to -49%
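THP-1 cells pretreated 1 hr with compounds (up to 57.5 uM final), then stimulated with LPS (250 ng/mL final) plus ATP (1.25 mM final); secreted IL-1B measured by AlphaLISA after 16 hr, decreased signal indicating inhibition.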
CtBP-E1A blk – inhibitors of CtBP/E1A interaction | AlphaScreen GST-E1A/His-CtBP binding, 1536-well; stronger effect = lower value | activity change, % (test concentration not listed) | 0.49% of 340,000 active; in the data active means activity change below about -65%; inconclusive means mostly about -30% to -63%
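Homogeneous bead-based format: GST-tagged E1A captured on glutathione donor beads, His-tagged CtBP on nickel acceptor beads; compounds precede bead addition by 2 h at 37 °C.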
Numbers without * were called inactive; ? = inconclusive; / = not tested or not shown; ! = repeats disagree; [ ] = remark or other dose. Hits are enriched below; roughly 18% of the tested compounds scored in any of these assays. Unless noted, the call rests on the fitted dose curve; in most records, active means well fitted curve in the direction sought with a large enough effect; inconclusive means small, poorly fitted or top-dose-only effect, or another doubt; inactive means no such curve, though single readings can be large; an effect the other way counts as inactive or inconclusive. On the % scale 0 is the no-effect control and ±100 the full control effect.

SMILES	Six1-Eya2 blk	TDP1 cell noCPT	TDP1 inh	TDP1 cell CPT	IL-1B inflam inh	CtBP-E1A blk
CCCCCN(C)CCC(O)(P(=O)(O)O)P(=O)(O)O	/	-12%	/	4%	/	/
CN1CCCN(C(=O)COc2ccc(F)cc2Cl)CC1	-2	7%	0%	-12%	19	3
COc1ccc(C(Nc2ccccc2)P(=O)(Oc2ccccc2)Oc2ccccc2)cc1 (centres undefined)	-17	?	-3%	-4%	-4	12
c1ccc2c(CNC3CCCCC3)c[nH]c2c1	-6	6.3µM*	10%	2.5µM*	?	-8
C=CCN1C(=O)CSc2ccc(C(=O)N3CCC4(CC3)OCCO4)cc21	2	-10%	6%	-20%	5	10
CC[C@H]1CN2CCc3cc(OC)c(OC)cc3C2C[C@@H]1C[C@H]1NCCc2cc(OC)c(OC)cc21 (some centres undefined)	-9	0.0082µM*	/	0.13µM*	-108*	-5
CCN(CC)CCCC(C)N=C(c1ccccc1)c1c(O)n(C)c(=O)n(C)c1=O (centres undefined)	1	-11%	3%	-21%	11	2
COc1ccc(CCNC(=O)c2cnc3sc(N4CCCCCC4)nn3c2=O)cc1	/	9.2µM*	-3%	21µM*	/	/
CCOc1ccc(-c2cc(C)[n+](CCc3ccc(OC)c(OC)c3)c(-c3ccc(OCC)cc3)c2)cc1	-5	1.2µM*	/	0.82µM*	-109*	-6
COc1ccc(Sc2cnn(-c3ccccc3)c(=O)c2Cl)cc1	3	?	0%	?	?	3
CCOP(=O)(OCC)c1nc(-c2cccc3ccccc23)oc1N1CCCCC1	24	?	-1%	21µM*	?	29
COc1cccc(NP(=O)(Oc2ccc(Cl)cc2)Oc2ccc(Cl)cc2)c1	3	23µM*	-5%	?	?	-8
O=c1[nH]c(=S)[nH]c(O)c1/C=C1/C=c2ccccc2=N1	-5	8.2µM*	/	7.3µM*	-99*	-4
CNC(=O)N(C)c1ccc(C(O)(C(=O)OC)C(F)(F)F)cc1 (centres undefined)	0	-7%	/	11%	25	/
Cc1c(C(=O)N2CCC3(CC2)OCCO3)oc2ccc(S(=O)(=O)N3CCOCC3)cc12	3	-2%	-5%	-24%	0	-3
CC(=O)c1c(O)n(C)c(=S)n(-c2ccccc2)c1=O	2	-8%	-2%	-2%	8	3
O=C1/C(=C/c2ccc(N(CCCl)CCCl)cc2)Cc2ccccc21	/	7.9µM*	/	4.5µM*	/	/
COc1cccc(NC(=O)[C@@H](NC(=O)N2C[C@H]3C[C@@H](C2)c2cccc(=O)n2C3)C(C)C)c1	-11	-6%	/	-13%	21	5
COc1cc2c(cc1OC)C1C(=O)c3ccc4c(c3OC1CO2)CC(C(C)C)O4 (centres undefined)	?	0.033µM*	/	0.18µM*	-68*	?
COC(=O)C1=C(c2ccc(F)cc2OCc2ccccc2)C[C@@H]2CC[C@H]1N2C(=O)NCCc1ccc(F)cc1	-6	21µM*	0%	?	?	1
Cc1cc(O)c(CN2CC=C(c3ccccc3)CC2)cc1C(C)C	-11	?	/	?	5	-9
C=CCN1C(=O)/C(=C/c2cccs2)C(=O)NC1=S	12	15µM*	3%	16µM*	-104*	7
COc1ccc([N+](=O)[O-])cc1N=Cc1c(O)n(CCc2ccccc2)c(=O)n(C(C)C)c1=O	-12	16µM*	11%	?	0	-6
CCOC(=O)CC(SP(=S)(OC)OC)C(=O)OCC (centres undefined)	/	4.3µM*!	-12%	0.022µM*!	/	/
CCc1ccc(NC(=S)NC2CC3CCC(C2)N3Cc2ccco2)cc1 (centres undefined)	-7	23µM*	1%	18µM*	-4	-8
SMILES	Six1-Eya2 blk	TDP1 cell noCPT	TDP1 inh	TDP1 cell CPT	IL-1B inflam inh	CtBP-E1A blk
C/C=C1\CN2[C@H]3C[C@@]45c6ccccc6N(C)[C@H]4[C@@H]2CC1C3[C@H]5O (some centres undefined)	5	-3%	/	4%	3	10
COC(=O)[C@]12CCC(C)(C)C[C@H]1[C@H]1C(=O)C=C3[C@@]4(C)C=C(C#N)C(=O)C(C)(C)[C@@H]4CC[C@@]3(C)[C@]1(C)CC2	/	1.1µM*	/	1.2µM*	/	/
O=C(Nc1cccc(C(=O)Nc2cc(C(=O)Nc3ccc([S+](=O)([O-])[O-])c4cc([S+](=O)([O-])[O-])cc(SOOO)c34)ccc2F)c1)Nc1cccc(C(=O)Nc2cc(C(=O)Nc3ccc([S+](=O)([O-])[O-])c4cc([S+](=O)([O-])[O-])cc([S+](=O)([O-])[O-])c34)ccc2F)c1	/	/	2.2µM*	/	/	/
O=C(c1ccccc1)N1CCN(c2ccccc2)CC1	-4	23µM*	/	-24%	-7	-21
COC(=O)CNC(=O)c1cn(CCC#N)nc1-c1ccc(F)cc1	3	6%	5%	8%	18	15
COC(=O)C1=C(c2cccc3c2S(=O)(=O)c2ccccc2-3)C[C@@H]2CC[C@H]1N2C(=O)N1CCOCC1	0	?	0%	23µM*	-8	0
C[C@]12CCC(=O)C=C1C=CC1C2CC[C@@]2(C)C1CC[C@@H]2O (some centres undefined)	1	-27%	/	?	14	3
C[C@]12CCC3C(CC[C@H]4[C@@H](O)[C@H](O)CC[C@]34C)C1CCC2=O (some centres undefined)	0	?	/	-16%	19	8
CCC(c1nnnn1-c1ccc(OC)cc1)N1CCC(n2c(=O)[nH]c3ccccc32)CC1 (centres undefined)	-1	?	/	?	-22	2
Cc1ccc2c(c1)C(c1ccccc1)NCC(=O)N2 (centres undefined)	0	?	6%	-5%	47	5
Cc1ccc(C(O)(C(=O)NNC(=O)CN2CCN(C)CC2)c2ccc(C)cc2)cc1	-2	13%	2%	2%	-2	-1
CNCCc1ccc(O)c(O)c1	0	5.2µM*	9%[56.1 µM]	8.2µM*	-1	3
COc1ccc2c(c1)C13CCCC[C@@H]1C(C2)N(C)CC3 (some centres undefined)	2	-16%	4%[21 µM]	-5%	-12	1
